# The panel holds about 83,000 compounds, 20% with a hit somewhere; the sample as a whole holds those more often.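 48-hour exposure, single concentration, 96-well plates; percent growth endpoint where 0 means no net growth. Active: below 10.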 The source made the active and inactive calls.
# System: HCT-116 colon
# Experiment: NCI-60 one-dose screen, 48 h (100 = growth as untreated, 0 = no growth, -100 = all killed)
# Conditions: 10 µM unless noted
row,Compound,growth
1,Clc1cnc(Nc2ccc(OCCN3CCCC3)cc2)nc1NCc1ccco1,7.55% (active)
2,COc1ccc(Oc2nc(Nc3ccc(N4CCCCC4)nc3)ncc2NC(=O)c2cc(OC)cc(OC)c2)cc1,18.8% (inactive)
3,CCCn1nc(-c2ccccc2)c2c(-c3ccccc3)onc2c1=O,58.9% (inactive)
4,COc1ccc(/C(C)=C(\c2ccc(Cl)cc2)c2ccc(OCCCN(C)C)cc2)cc1F,21.2% (inactive)
5,CCN(CC)N=Nc1nn(C(=O)Nc2ccc(Cc3ccccc3)cc2)c2ccc(Cl)cc12,44% (inactive)
6,C=C1C(=O)O[C@H]2[C@H]1CC/C(COC(=O)NCc1ccc(Cn3c(=O)sn(CCCCl)c3=O)cc1)=C\CC[C@@]1(C)O[C@@H]21,-63.6% (active)
7,NC(=S)N/N=C/C(=O)O,6.98% (active)
8,C=C(C)[C@@H]1CC[C@]2(CNCCO)CC[C@]3(C)[C@H](CC[C@@H]4[C@@]5(C)CCC(N)[C@@](C)(CO)[C@@H]5CC[C@]43C)[C@@H]12 (stereo partly drawn),-90.2% (active)
9,Clc1ccc2c(NCCCN3CCN(c4nc(-n5ccnc5)nc5ccccc45)CC3)ccnc2c1,72.8% (inactive)
10,O=C1C(Cl)C(c2ccccc2Cl)N1n1cnnc1 (stereo not drawn),96.4% (inactive)
11,COC(=O)c1ccc(CSc2nnc(-c3ccncc3)o2)cc1,97.6% (inactive)
12,C#CC[C@H](N)C(=O)O,96.3% [20 µM] (inactive)
13,CN1CCN(C(=O)[C@]23CCC(C)(C)C[C@@H]2C2=CC[C@@H]4[C@@]5(C)Cc6c([nH]c7ccccc67)C(C)(C)[C@@H]5CC[C@@]4(C)[C@]2(C)CC3)CC1,70.7% (inactive)

# Source: PubChem BioAssay (NCI)
